# Experimental data taken from the supplement of paper PMC8728848.
# Many of the other results were omitted from the sample, so the strongest signals are more common in it than they were.
# B1: Epa19 (Candida glabrata) (protein)
# chain: MGSSHHHHHHSSGLVPRGSHMASSKDPTRFPIGCSPQVLKTQPGLAVKLYSYGHPVPGCSYITYQYPDFPRSGYKKERKLADITGVNGKIDIDLKPNDPCRVLTGHLPSNYNYPDTLTYTNFTMILYGYFQPKVTGYHTFNLEADDLLFMNLGAGNAFDCCKAESTLDNFGNYQSYSLWGSDYAKANITVFLVSGVYYPIRLFYVNRDNNAVIDFSFTTEFDKEKVHDFTSYFFSASDGEQCPGSV
# Assays:
# Assay in all cases: glycan array binding signal (z-score within array); higher = stronger binding
# Details in all cases: glycan notation: IUPAC condensed, linker removed
# [1] = target: Gal6S(b1-4)GlcNAc
# Procedure, shortened: (§1)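 Columns mapping to the same glycan were averaged after glycan names were converted to IUPAC-condensed notation. The data come from 3228 arrays in the Consortium for Functional Glycomics database, limited to those with an available protein sequence. Binding is reported as a within-array Z-score averaged across arrays of one protein sequence and across linkers.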
# [2] = target: GalNAc(a1-3)Gal
# Procedure, shortened: as §1
# [3] = target: GalNAc(b1-3)Gal(a1-4)Gal(b1-4)GlcNAc
# Procedure, shortened: as §1
# [4] = target: GalNAc(b1-3)Gal(a1-6)Gal(b1-4)Glc
# Procedure, shortened: as §1
# [5] = target: Glc(a1-4)Glc(a1-4)Glc(a1-4)Glc
# Procedure, shortened: as §1
# [6] = target: GlcNAc(a1-4)Gal(b1-4)GlcNAc(b1-3)Gal(b1-4)GlcNAc(b1-3)Gal(b1-4)GlcNAc
# Procedure, shortened: as §1
# [7] = target: GlcNAc(b1-3)Gal
# Procedure, shortened: as §1
# [8] = target: GlcNAc(b1-3)Gal(b1-4)Glc
# Procedure, shortened: as §1
# [9] = target: GlcNAc(b1-3)Gal(b1-4)GlcNAc
# Procedure, shortened: as §1
# [10] = target: GlcNAc(b1-3)Gal(b1-4)GlcNAc(b1-3)Gal(b1-4)GlcNAc(b1-2)[GlcNAc(b1-3)Gal(b1-4)GlcNAc(b1-3)Gal(b1-4)GlcNAc(b1-6)]Man(a1-6)[GlcNAc(b1-3)Gal(b1-4)GlcNAc(b1-3)Gal(b1-4)GlcNAc(b1-2)Man(a1-3)]Man(b1-4)GlcNAc(b1-4)[Fuc(a1-6)]GlcNAc
# Procedure, shortened: as §1
# [11] = target: GlcNAc(b1-3)Gal(b1-4)GlcNAc(b1-3)Gal(b1-4)GlcNAc(b1-3)Gal(b1-4)GlcNAc(b1-2)[GlcNAc(b1-3)Gal(b1-4)GlcNAc(b1-3)Gal(b1-4)GlcNAc(b1-3)Gal(b1-4)GlcNAc(b1-6)]Man(a1-6)[GlcNAc(b1-3)Gal(b1-4)GlcNAc(b1-3)Gal(b1-4)GlcNAc(b1-3)Gal(b1-4)GlcNAc(b1-2)Man(a1-3)]Man(b1-4)GlcNAc(b1-4)[Fuc(a1-6)]GlcNAc
# Procedure, shortened: as §1
# [12] = target: GlcNAc(b1-3)Gal(b1-4)GlcNAc(b1-3)Gal(b1-4)GlcNAc(b1-3)Gal(b1-4)GlcNAc(b1-3)Gal(b1-4)GlcNAc(b1-2)[GlcNAc(b1-3)Gal(b1-4)GlcNAc(b1-3)Gal(b1-4)GlcNAc(b1-3)Gal(b1-4)GlcNAc(b1-3)Gal(b1-4)GlcNAc(b1-6)]Man(a1-6)[GlcNAc(b1-3)Gal(b1-4)GlcNAc(b1-3)Gal(b1-4)GlcNAc(b1-3)Gal(b1-4)GlcNAc(b1-3)Gal(b1-4)GlcNAc(b1-2)Man(a1-3)]Man(b1-4)GlcNAc(b1-4)[Fuc(a1-6)]GlcNAc
# Procedure, shortened: as §1
# [13] = target: GlcNAc(b1-4)GlcNAc(b1-4)GlcNAc
# Procedure, shortened: as §1
# [14] = target: GlcNAc(b1-6)Gal(b1-4)GlcNAc
# Procedure, shortened: as §1
# [15] = target: Kdn(a2-6)Gal(b1-4)GlcNAc
# Procedure, shortened: as §1
# [16] = target: Man(a1-2)Man(a1-6)[Man(a1-3)]Man(a1-6)[Man(a1-2)Man(a1-2)Man(a1-3)]Man(b1-4)GlcNAc(b1-4)GlcNAc
# Procedure, shortened: as §1
# [17] = target: Man(a1-6)Man
# Procedure, shortened: as §1
# [18] = target: Neu5Ac(a2-3)Gal(b1-3)GlcNAc(b1-2)Man
# Procedure, shortened: as §1
# [19] = target: Neu5Ac(a2-3)Gal(b1-3)[GlcNAc(b1-6)]GalNAc
# Procedure, shortened: as §1
# [20] = target: Neu5Ac(a2-3)Gal(b1-3)[Neu5Ac(a2-6)]GlcNAc(b1-3)[Fuc(a1-3)[Gal(b1-4)]GlcNAc(b1-6)]Gal(b1-4)Glc
# Procedure, shortened: as §1
# [21] = target: Neu5Ac(a2-3)Gal(b1-3)]Neu5Ac(a2-3)Gal(b1-4)]GlcNAc
# Procedure, shortened: as §1
# [22] = target: Neu5Ac(a2-3)Gal(b1-4)GlcNAc(b1-3)Gal(b1-4)GlcNAc(b1-3)Gal(b1-4)GlcNAc
# Procedure, shortened: as §1
# [23] = target: Neu5Ac(a2-3)Gal(b1-4)GlcNAc(b1-3)Gal(b1-4)[Fuc(a1-3)]GlcNAc
# Procedure, shortened: as §1
# [24] = target: Neu5Ac(a2-3)Gal(b1-4)[Fuc(a1-3)]GlcNAc(b1-3)GalNAc
# Procedure, shortened: as §1
# [25] = target: Neu5Ac(a2-3)[GalNAc(b1-4)]Gal(b1-4)Glc
# Procedure, shortened: as §1
# [26] = target: Neu5Ac(a2-6)Gal(b1-4)Glc
# Procedure, shortened: as §1
# [27] = target: Neu5Ac(a2-6)Gal(b1-4)GlcNAc
# Procedure, shortened: as §1
# [28] = target: Neu5Ac(a2-6)Gal(b1-4)GlcNAc(b1-3)Gal(b1-4)GlcNAc
# Procedure, shortened: as §1
# [29] = target: Neu5Ac(a2-6)Gal(b1-4)GlcNAc(b1-3)Gal(b1-4)GlcNAc(b1-3)Gal(b1-4)GlcNAc(b1-2)Man(a1-3)[Neu5Ac(a2-6)Gal(b1-4)GlcNAc(b1-3)Gal(b1-4)GlcNAc(b1-3)Gal(b1-4)GlcNAc(b1-2)Man(a1-6)]GalNAc
# Procedure, shortened: as §1
# [30] = target: Neu5Ac(a2-6)GalNAc
# Procedure, shortened: as §1
# [31] = target: Neu5Ac(a2-8)Neu5Ac(a2-8)Neu5Ac(a2-8)Neu5Ac(a2-3)[GalNAc(b1-4)]Gal(b1-4)Glc
# Procedure, shortened: as §1
# [32] = target: Neu5Ac(b2-6)GalNAc
# Procedure, shortened: as §1
# [33] = target: Neu5Gc(a2-3)Gal(b1-4)GlcNAc(b1-3)Gal(b1-4)GlcNAc(b1-2)Man(a1-3)[Neu5Gc(a2-3)Gal(b1-4)GlcNAc(b1-3)Gal(b1-4)GlcNAc(b1-2)Man(a1-6)]Man(b1-4)GlcNAc(b1-4)GlcNAc
# Procedure, shortened: as §1
# [34] = target: Neu5Gc(a2-8)Neu5Gc(a2-3)Gal(b1-4)GlcNAc
# Procedure, shortened: as §1
binder,measurement,setting,value
B1,glycan array binding signal (z-score),[1],-0.372
same,glycan array binding signal (z-score),[2],-0.246
same,glycan array binding signal (z-score),[3],-0.192
same,glycan array binding signal (z-score),[4],-0.525
same,glycan array binding signal (z-score),[5],0.084
same,glycan array binding signal (z-score),[6],-0.551
same,glycan array binding signal (z-score),[7],-1.24
same,glycan array binding signal (z-score),[8],-0.077
same,glycan array binding signal (z-score),[9],-0.29
same,glycan array binding signal (z-score),[10],3.06
same,glycan array binding signal (z-score),[11],2.24
same,glycan array binding signal (z-score),[12],2.39
same,glycan array binding signal (z-score),[13],-0.295
same,glycan array binding signal (z-score),[14],0.368
same,glycan array binding signal (z-score),[15],-0.099
same,glycan array binding signal (z-score),[16],-0.373
same,glycan array binding signal (z-score),[17],0.479
same,glycan array binding signal (z-score),[18],-1.47
same,glycan array binding signal (z-score),[19],-0.681
same,glycan array binding signal (z-score),[20],-0.06
same,glycan array binding signal (z-score),[21],1.09
same,glycan array binding signal (z-score),[22],0.026
same,glycan array binding signal (z-score),[23],-0.678
same,glycan array binding signal (z-score),[24],3.04
same,glycan array binding signal (z-score),[25],0.603
same,glycan array binding signal (z-score),[26],-0.768
same,glycan array binding signal (z-score),[27],-0.869
same,glycan array binding signal (z-score),[28],-1.3
same,glycan array binding signal (z-score),[29],3.53
same,glycan array binding signal (z-score),[30],-0.465
same,glycan array binding signal (z-score),[31],-0.059
same,glycan array binding signal (z-score),[32],-0.238
same,glycan array binding signal (z-score),[33],-0.264
same,glycan array binding signal (z-score),[34],-0.386
